PubChem BioAssay (Tox21)
Values joined by “and” are separate entries in the source; they are usually repeats but may differ in a detail not shown here. Equal entries are not always repeated. Results filed as inconclusive are left out. A call without a number means that no potency is given here. The source holds several records for some structures; these can differ, active in one and inactive in another. Active and inactive are the calls of the source. Unless noted, calls come from the whole dose curve; as a rule, active = well fitted curve in the direction sought with a large enough effect in the repeat runs; inconclusive = weak or mixed curves; inactive = no such curve, though single readings can be large; an effect the other way counts as inactive or inconclusive. Residues, ends and D or L forms follow the SMILES beside them.

Columns and labels:
[1] = qHTS assay to identify small molecule agonists of H2AX (AID 1224845; active = well fitted activation curve with a large enough effect in the signal ratio in the repeat runs, not every such curve was filed as active; the % refers to the signal ratio)
In short: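 Wild-type CHO-K1 cells, plated overnight, exposed 3hr at 37C to 15 concentrations (0.76% DMSO final). Lysed, then HTRF anti-pH2AX (S139) cryptate and anti-H2AX-d2 antibodies, 24 hr room temperature; 665/620 nm emission read.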

[2] = qHTS assay to identify small molecule agonists of the hypoxia (HIF-1) signaling pathway (AID 1224846; active = well fitted activation curve with a large enough effect in the signal ratio in the repeat runs, not every such curve was filed as active; the % refers to the signal ratio)
In short: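 A low-serum medium (0.5% dialyzed FBS) holding 2,000 HRE-bla ME-180 cells per well is preincubated for 5 hrs, dosed with compounds by pintool, and kept a further 17 hrs at 37C, 5% CO2 before CCF4-AM FRET detection of beta-lactamase.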

[3] = qHTS assay to identify small molecule agonists of H2AX - cell viability counter screen (AID 1224847; calls by dose curve; note: top concentration of the series differs between compounds; nearly all actives have a fitted effect of over 30% in size)
In short: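 Viability of CHO-K1 (wild type) cells after 3 hr compound exposure was measured by CellTiter-Glo luminescence.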

[4] = qHTS RealTime-Glo MT Cell Viability Assay in HepG2 cells - 24 hour (AID 1224867); note: nearly all actives have a fitted effect of over 50% in size; note: potency is the fitted concentration of half-maximal effect
In short: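 HepG2 cells (600/well) were dispensed with RealTime-Glo reagents, incubated 5 h at 37 °C, then treated with compounds in DMSO for up to 40 h. Nonlytic NanoLuc luminescence reflecting viable cells was read at each stated time point.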

[5] = qHTS RealTime-Glo MT Cell Viability Assay in HEK293 cells - 32 hour (AID 1224868); note: nearly all actives have a fitted effect of over 50% in size; note: potency is the fitted concentration of half-maximal effect
In short: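 HEK293 cells seeded with NanoLuc/prosubstrate reagent, rested 5 h at 37 C, then dosed and kept at 37 C up to 40 h. Nonlytic real-time luminescence from viable cells read at 0, 8, 16, 24, 32 and 40 h.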

[6] = A CellTox Green Cytotoxicity Assay to monitor cytotoxicity in HEK293 cells - 0 hour (AID 1224869); note: nearly all actives have a fitted effect of over 50% in size
In short: (§1)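 Fluorescence intensity, read at 0, 8, 16, 24, 32 and 40 h of compound treatment, reflected dye binding to DNA of dead HEK293 cells; compounds (23 nL, DMSO) were added 5 h after plating cells with reagent.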

[7] = qHTS RealTime-Glo MT Cell Viability Assay in HepG2 cells - 40 hour (AID 1224870); note: nearly all actives have a fitted effect of over 50% in size; note: potency is the fitted concentration of half-maximal effect
In short: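 HepG2 cells (600/well) mixed with RealTime-Glo MT reagent, settled 5 h at 37 C/5% CO2 before compound addition. Nonlytic NanoLuc luminescence from viable-cell prosubstrate reduction read repeatedly during 40 h treatment at 37 C.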

[8] = A CellTox Green Cytotoxicity Assay to monitor cytotoxicity in HEK293 cells - 40 hour (AID 1224871); note: nearly all actives have a fitted effect of over 45% in size; note: potency is the fitted concentration of half-maximal effect
In short: as §1

[9] = qHTS assay to identify small molecule antagonists of the estrogen related receptor (ERR) signaling pathway from Tox21 library (AID 1224848); note: nearly all actives have a fitted effect of over 50% in size; note: potency is the fitted concentration of half-maximal effect
In short: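 Luminescent reporter read-out (ONE-Glo) from NTP's ERR cell line after 18 h treatment at 37 C with DMSO-dissolved Tox21 compounds; cells pre-plated 6 h beforehand at 2,000 per well.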

[10] = qHTS assay to identify small molecule agonists of the estrogen related receptor (ERR) signaling pathway from Tox21 library (AID 1224849; calls by dose curve; note: nearly all actives have a fitted effect of over 15% in size); conditions: ERR reporter cell line, ONE-Glo luciferase, 18 h
In short: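 Screening used an NTP-provided ERR luciferase cell line. Compounds in DMSO were added 6 h after seeding and left 18 h at 37 C before a 30 min ONE-Glo step and luminescence reading.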

| SMILES | outcome [1] | outcome [2] | outcome [3] | Potency [4] | Potency [5] | outcome [6] | Potency [7] | Potency [8] | Potency [9] | activity change, positive = activation ([10]; at 42.5 µM (top of the series)) | activity change, positive = activation ([10]; at 92.4 µM (top of the series)) | activity change, positive = activation ([10]; at 8.39 µM (top of the series)) |
| --- | --- | --- | --- | --- | --- | --- | --- | --- | --- | --- | --- | --- |
| NC(=O)NC1NC(=O)NC1=O (stereo not drawn) | inactive | inactive | inactive | inactive | inactive | inactive | inactive | inactive | – | – | – | – |
| CCCNC(=O)NS(=O)(=O)c1ccc(Cl)cc1 | inactive | inactive | inactive | inactive | inactive | inactive | inactive | inactive | – | – | – | – |
| CCCCC1C(=O)N(c2ccccc2)N(c2ccccc2)C1=O | inactive | inactive | inactive | inactive | inactive | inactive | inactive | inactive | 61.1 µM (active) and inactive | 2.49% (inactive) | -34.5% (inactive) and -44.9% (inactive) | – |
| CC(=O)OCC(COC(C)=O)OC(C)=O | inactive | inactive | inactive | inactive | inactive | inactive | inactive | inactive | inactive | 6.67% (inactive) | -0.709% (inactive) and 8.04% (inactive) | – |
| c1ccc2[nH]ccc2c1 | inactive | inactive | inactive | 6.07 µM (active) and inactive | 2.15 µM (active) and inactive | inactive | 3.41 µM (active) and inactive | 4.82 µM (active) and inactive | 2.39 µM (active) and inactive | 11.1% (inactive) | -76.8% (inactive) and 0.106% (inactive) | – |
| NC(N)=O | inactive | inactive | inactive | inactive | inactive | inactive | inactive | inactive | – | – | – | – |
| NS(=O)(=O)c1cc(C(=O)O)c(NCc2ccco2)cc1Cl | inactive | inactive | inactive | inactive | inactive | inactive | inactive | inactive | inactive | – | – | – |
| O=c1cc[nH]c(=S)[nH]1 | inactive | inactive | inactive | inactive | inactive | inactive | inactive | inactive | inactive | 7.5% (inactive) | 16.5% (inactive) and 3.21% (inactive) | – |
| O=C(O)c1cccnc1 | inactive | inactive | inactive | inactive | inactive | inactive | inactive | inactive | – | – | – | – |
| Cc1cc(=O)[nH]c(=S)[nH]1 | inactive | inactive | inactive | inactive | inactive | inactive | inactive | inactive | – | – | – | – |
| Nc1ccc(C(=O)O)cc1 | inactive | inactive | inactive | inactive | inactive | inactive | inactive | inactive | – | – | – | – |
| CNC[C@H](O)c1cccc(O)c1 | inactive | inactive | inactive | inactive | inactive | inactive | inactive | inactive | inactive | 5.4% (inactive) | -1.31% (inactive) and 0.843% (inactive) | – |
| O=C1NC(=O)c2ccccc21 | inactive | inactive | inactive | inactive | inactive | inactive | inactive | inactive | – | – | – | – |
| CC1(C)[C@@H]2CC[C@@]1(C)C(=O)C2 | inactive | inactive | inactive | inactive | inactive | inactive | inactive | inactive and 7.56 µM (active) | inactive | 1.44% (inactive) | 5.63% (inactive) and 2.83% (inactive) | – |
| O=C(c1ccccc1)C(O)c1ccccc1 (stereo not drawn) | inactive | inactive | inactive | inactive | inactive | inactive | inactive | inactive | – | – | – | – |
| CCCC(CCC)C(=O)O | inactive | inactive | inactive | inactive | inactive | inactive | inactive | inactive | – | – | – | – |
| CC(O)C(=O)O (stereo not drawn) | inactive | inactive | inactive | inactive | inactive | inactive | inactive | inactive | – | – | – | – |
| O=S(=O)(O)c1ccc2cc(O)ccc2c1 | inactive | inactive | inactive | inactive | inactive | inactive | inactive | inactive | – | – | – | – |

| SMILES | outcome [1] | outcome [2] | outcome [3] | Potency [4] | Potency [5] | outcome [6] | Potency [7] | Potency [8] | Potency [9] | activity change, positive = activation ([10]; at 42.5 µM (top of the series)) | activity change, positive = activation ([10]; at 92.4 µM (top of the series)) | activity change, positive = activation ([10]; at 8.39 µM (top of the series)) |
| --- | --- | --- | --- | --- | --- | --- | --- | --- | --- | --- | --- | --- |
| O=C(O)C(=O)O | inactive | inactive | inactive | inactive | inactive | inactive | inactive | inactive | – | – | – | – |
| O=C(O)CCC(=O)O | inactive | inactive | inactive | inactive | inactive | inactive | inactive | inactive | inactive | 5.73% (inactive) | 5.97% (inactive) and 1.48% (inactive) | – |
| CCCCCCCCCCCCCCCC(=O)O | inactive | inactive | inactive | inactive | inactive | inactive | inactive | inactive | – | – | – | – |
| CCCCOC(=O)CC(CC(=O)OCCCC)(OC(C)=O)C(=O)OCCCC | inactive | inactive | inactive | inactive | inactive | inactive | inactive | inactive | – | -18.7% (inactive) | -11.9% (inactive) and -24.8% (inactive) | – |
| O=C(O)CCCCC(=O)O | inactive | inactive | inactive | inactive | inactive | inactive | inactive | inactive | – | – | – | – |
| CCOc1ccc(NC(=O)CC(C)O)cc1 (stereo not drawn) | inactive | inactive | inactive | inactive | inactive | inactive | inactive | inactive | – | – | – | – |
| Cc1noc(NS(=O)(=O)c2ccc(N)cc2)c1C | inactive | inactive | inactive | inactive | inactive | inactive | inactive | inactive | – | – | – | – |
| OCCc1ccccc1 | inactive | inactive | inactive | inactive | inactive | inactive | inactive | inactive | – | – | – | – |
| CC(O)CO (stereo not drawn) | inactive | inactive | inactive | inactive | inactive | inactive | inactive | inactive | inactive | – | -3.85% (inactive) and -1.76% (inactive) | -3.08% (inactive) |
| CCCCC(CC)COC(=O)/C=C/c1ccc(OC)cc1 (stereo not drawn) | inactive | inactive | inactive | inactive | inactive | inactive | inactive | inactive | inactive | -9.11% (inactive) | 7.09% (inactive) and -5.92% (inactive) | – |
| O=C(O)/C=C\C(=O)O | inactive | inactive | inactive | inactive | inactive | inactive | inactive | inactive | – | – | – | – |
| CC(C)(Oc1ccc(C2CC2(Cl)Cl)cc1)C(=O)O (stereo not drawn) | inactive | inactive | inactive | inactive | inactive | inactive | inactive | inactive | – | – | – | – |
| N=C(N)c1ccc(OCCCCCOc2ccc(C(=N)N)cc2)cc1 | inactive | inactive | inactive | inactive | 12.2 µM (active) and 16.6 µM (active) | inactive | 54.7 µM (active) and inactive | 48.8 µM (active) and 46.8 µM (active) and inactive | – | – | – | – |
| NC(=O)c1ccccc1O | inactive | inactive | inactive | inactive | inactive | inactive | inactive | inactive | – | – | – | – |
| C/C=C/c1ccc(OC)cc1 | inactive | inactive | inactive | inactive | inactive | inactive | inactive | inactive | – | – | – | – |
| O=C1CN(/N=C/c2ccc([N+](=O)[O-])o2)C(=O)N1 | inactive | inactive | inactive | inactive | inactive | inactive | inactive | inactive | 19.3 µM (active) and 30.6 µM (active) and 21.1 µM (active) | -52% (inactive) | -64.2% (inactive) and -59.1% (inactive) | – |
| COC(=O)[C@H](Cc1ccccc1)NC(=O)[C@@H](N)CC(=O)O (H-Asp-Phe-OMe) | inactive | inactive | inactive | inactive | inactive | inactive | inactive | inactive | – | – | – | – |
